Among all 5,500 compounds or so, about 2,000 (36%) were called active. Another 18% or so got no clear call; they are omitted. Cut-off read from the data, not from the text of the source: active = normalized growth mostly below about 0.91 (no sharp cut-off); inconclusive = no clear call, values can overlap the other calls; inactive = mostly above about 0.92. The list shows a part of the results.
Experiment: chemical genetic growth profiling, strain panel (AID 1159580);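 note: tested at 20 µM; growth read once vehicle control cultures reached saturation at 30 °C; 1 = growth at the plate median or of vehicle wells; lower values mean less growth of the strain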
Details: growth OD

Measured: normalized growth

Nc1ccc(S(=O)(=O)NC(=O)c2ccccc2)cc1
inactive: S. cerevisiae deletion strains, locus YJR066W, strain TOR1, hits give low values 0.932 | S. cerevisiae deletion strains, locus YJR075W, strain HOC1, hits give low values 1.02 | S. cerevisiae deletion strains, locus YKL009W, strain mrt4, hits give low values 1.02 | S. cerevisiae deletion strains, locus YKL068W, hits give low values 1.01 | S. cerevisiae deletion strains, locus YKL085W, strain MDH1 (second series), hits give low values 1 | S. cerevisiae deletion strains, locus YKL085W, strain MDH1, hits give low values 1 | S. cerevisiae deletion strains, locus YKL160W, strain elf1, hits give low values 1.01 | S. cerevisiae deletion strains, locus YKL190W, strain CNB1, hits give low values 1.01 | S. cerevisiae deletion strains, locus YKR001C, strain vps1, hits give low values 1.03 | S. cerevisiae deletion strains, locus YKR026C, strain gcn3, hits give low values 0.969 | S. cerevisiae deletion strains, locus YKR091W, strain srl3, hits give low values 0.978 | S. cerevisiae deletion strains, locus YLL001W, strain dnm1, hits give low values 0.995 | S. cerevisiae deletion strains, locus YLL026W, hits give low values 1 | S. cerevisiae deletion strains, locus YLL041C, strain sdh2, hits give low values 0.992 | S. cerevisiae deletion strains, locus YLR027C, strain aat2, hits give low values 0.996 | S. cerevisiae deletion strains, locus YLR039C, strain RIC1, hits give low values 0.834 | S. cerevisiae deletion strains, locus YLR058C, strain SHM2, hits give low values 1.01 | S. cerevisiae deletion strains, locus YLR102C, strain apc9, hits give low values 1.01 | S. cerevisiae deletion strains, locus YLR113W, strain HOG1, hits give low values 0.968 | S. cerevisiae deletion strains, locus YLR221C, strain rsa3, hits give low values 0.976 | S. cerevisiae deletion strains, locus YLR258W, strain gsy2, hits give low values 0.987 | S. cerevisiae deletion strains, locus YLR262C, strain YPT6 (second series), hits give low values 0.979 | S. cerevisiae deletion strains, locus YLR262C, strain YPT6, hits give low values 1.01 | S. cerevisiae deletion strains, locus YLR268W, strain sec22, hits give low values 1.04 | S. cerevisiae deletion strains, locus YLR320W, strain mms22, hits give low values 0.985 | S. cerevisiae deletion strains, locus YLR330W, strain CHS5, hits give low values 1.01 | S. cerevisiae deletion strains, locus YLR342W, strain FKS1 (second series), hits give low values 1.02 | S. cerevisiae deletion strains, locus YLR342W, strain FKS1, hits give low values 0.998 | S. cerevisiae deletion strains, locus YLR357W, strain rsc2, hits give low values 0.977 | S. cerevisiae deletion strains, locus YLR370C, strain arc18, hits give low values 0.991 | S. cerevisiae deletion strains, locus YLR371W, strain rom2, hits give low values 1.02 | S. cerevisiae deletion strains, locus YLR384C, strain iki3, hits give low values 0.998 | S. cerevisiae deletion strains, locus YLR418C, strain cdc73, hits give low values 1.02 | S. cerevisiae deletion strains, locus YML016C, strain PPZ1, hits give low values 1.04 | S. cerevisiae deletion strains, locus YML032C, strain rad52, hits give low values 1.03 | S. cerevisiae deletion strains, locus YML120C, strain ndi1, hits give low values 0.972 | S. cerevisiae deletion strains, locus YML124C, strain tub3, hits give low values 1.01 | S. cerevisiae deletion strains, locus YMR058W, strain fet3, hits give low values 0.981 | S. cerevisiae deletion strains, locus YMR078C, strain ctf18, hits give low values 1.01 | S. cerevisiae deletion strains, locus YMR125W, strain sto1, hits give low values 0.977 | S. cerevisiae deletion strains, locus YMR129W, hits give low values 0.989 | S. cerevisiae deletion strains, locus YMR205C, strain PFK2, hits give low values 1 | S. cerevisiae deletion strains, locus YMR223W, strain ubp8, hits give low values 1.01 | S. cerevisiae deletion strains, locus YMR231W, strain pep5, hits give low values 0.981 | S. cerevisiae deletion strains, locus YMR263W, strain SAP30, hits give low values 1.01 | S. cerevisiae deletion strains, locus YMR307W, strain GAS1, hits give low values 0.878 | S. cerevisiae deletion strains, locus YNL067W, strain RPL9B, hits give low values 1.01 | S. cerevisiae deletion strains, locus YNL071W, strain lat1, hits give low values 0.977 | S. cerevisiae deletion strains, locus YNL183C, strain NPR1, hits give low values 0.95 | S. cerevisiae deletion strains, locus YNL209W, strain ssb2, hits give low values 0.971 | S. cerevisiae deletion strains, locus YNL233W, strain BNI4, hits give low values 1.01 | S. cerevisiae deletion strains, locus YNL248C, strain rpa49, hits give low values 1 | S. cerevisiae deletion strains, locus YNL250W, strain rad50, hits give low values 1 | S. cerevisiae deletion strains, locus YNL271C, strain bni1, hits give low values 1.01 | S. cerevisiae deletion strains, locus YNL298W, strain CLA4, hits give low values 1.02 | S. cerevisiae deletion strains, locus YNL307C, strain MCK1, hits give low values 1.03 | S. cerevisiae deletion strains, locus YNL322C, strain KRE1 (second series), hits give low values 0.964 | S. cerevisiae deletion strains, locus YNR049C, strain mso1, hits give low values 0.981 | S. cerevisiae deletion strains, locus YNR052C, strain pop2, hits give low values 1.01 | S. cerevisiae deletion strains, locus YOL006C, strain TOP1, hits give low values 1 | S. cerevisiae deletion strains, locus YOL012C, strain htz1 1.35 | S. cerevisiae deletion strains, locus YOL147C, strain pex11, hits give low values 1.02 | S. cerevisiae deletion strains, locus YOR001W, strain rrp6, hits give low values 0.954 | S. cerevisiae deletion strains, locus YOR061W, strain CKA2, hits give low values 1 | S. cerevisiae deletion strains, locus YOR069W, strain VPS5, hits give low values 1.01 | S. cerevisiae deletion strains, locus YOR070C, strain gyp1, hits give low values 0.996 | S. cerevisiae deletion strains, locus YOR080W, strain dia2, hits give low values 0.981 | S. cerevisiae deletion strains, locus YOR083W, strain WHI5, hits give low values 0.966 | S. cerevisiae deletion strains, locus YOR106W, strain vam3, hits give low values 0.999 | S. cerevisiae deletion strains, locus YOR136W, strain idh2, hits give low values 1.01 | S. cerevisiae deletion strains, locus YOR144C, strain elg1, hits give low values 1.01 | S. cerevisiae deletion strains, locus YOR184W, strain ser1, hits give low values 1.03 | S. cerevisiae deletion strains, locus YOR231W, strain MKK1, hits give low values 0.996 | S. cerevisiae deletion strains, locus YOR265W, strain rbl2, hits give low values 0.997 | S. cerevisiae deletion strains, locus YOR270C, strain vph1, hits give low values 0.96 | S. cerevisiae deletion strains, locus YOR290C, strain snf2, hits give low values 0.993 | S. cerevisiae deletion strains, locus YOR316C, strain cot1, hits give low values 1 | S. cerevisiae deletion strains, locus YPL051W, strain arl3, hits give low values 1.01 | S. cerevisiae deletion strains, locus YPL078C, strain atp4, hits give low values 1.04 | S. cerevisiae deletion strains, locus YPL106C, strain sse1, hits give low values 0.976 | S. cerevisiae deletion strains, locus YPL240C, strain hsp82, hits give low values 0.983 | S. cerevisiae deletion strains, locus YPL256C, strain CLN2, hits give low values 0.984 | S. cerevisiae deletion strains, locus YPR119W, strain clb2, hits give low values 1.02 | S. cerevisiae deletion strains, locus YPR141C, strain kar3, hits give low values 1.02 | S. cerevisiae deletion strains, locus YPR163C, strain tif3, hits give low values 1.02 | S. cerevisiae deletion strains, locus YPR167C, strain met16, hits give low values 1.01 | S. cerevisiae deletion strains, strain wtn01, hits give low values 1.01 | S. cerevisiae strains, strain wild type, hits give low values 1.01

Source: PubChem BioAssay AID1159580 (chemical genetic matrix, 2015)
